In PubChem BioAssay AID1159580 (chemical genetic matrix, 2015):
“And” between values parts separate entries of the source, which are not always exact repeats. Equal entries are not always repeated. The whole screen tested about 5,500 compounds, of which about 2,000 (36%) were called active. Not shown: some 18% with an inconclusive outcome. No stated cut-off is given here; in the data, active means normalized growth mostly below about 0.91 (no sharp cut-off); inconclusive means no clear call, values can overlap the other calls; inactive means mostly above about 0.92. Some of the results follow.

Test: chemical genetic growth profiling, strain panel (AID 1159580);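 further: tested at 20 µM; growth read once vehicle control cultures reached saturation at 30 °C; 1 = growth at the plate median or of vehicle wells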
Conditions: S. cerevisiae deletion strains, growth OD

Measured: normalized growth

CN1C[C@H](C(=O)N[C@]2(C)O[C@@]3(O)[C@@H]4CCCN4C(=O)[C@H](Cc4ccccc4)N3C2=O)C[C@@H]2c3cccc4[nH]cc(c34)C[C@H]21
inactive: locus YAL013W, strain DEP1, stronger effect = lower value 0.96 | locus YAL021C, strain ccr4, stronger effect = lower value 0.95 | locus YAL026C, strain drs2, stronger effect = lower value 1.01 | locus YAL030W, strain snc1, stronger effect = lower value 0.984 | locus YBL061C, strain skt5, stronger effect = lower value 0.996 | locus YBR009C, strain hhf1, stronger effect = lower value 1.07 | locus YBR021W, strain FUR4, stronger effect = lower value 0.929 | locus YBR023C, strain chs3, stronger effect = lower value 1 | locus YBR171W, strain sec66, stronger effect = lower value 0.973 | locus YBR229C, strain ROT2, stronger effect = lower value 0.983 | locus YBR231C, strain swc5, stronger effect = lower value 0.987 | locus YBR279W, strain paf1, stronger effect = lower value 0.997 | locus YCL011C, strain gbp2, stronger effect = lower value 0.966 | locus YCL016C, strain dcc1, stronger effect = lower value 0.998 | locus YCL029C, strain bik1, stronger effect = lower value 0.973 | locus YCL061C, strain MRC1, stronger effect = lower value 0.998 | locus YCL069W, strain vba3, stronger effect = lower value 0.992 | locus YCR088W, strain abp1, stronger effect = lower value 0.994 | locus YDL005C, strain med2, stronger effect = lower value 0.997 | locus YDL035C, strain GPR1, stronger effect = lower value 1.01 | locus YDL040C, strain nat1, stronger effect = lower value 1 | locus YDL074C, strain BRE1, stronger effect = lower value 0.896 | locus YDL101C, strain DUN1, stronger effect = lower value 0.957 | locus YDL134C, strain PPH21, stronger effect = lower value 0.992 | locus YDL185W, strain tfp1, stronger effect = lower value 0.998 | locus YDL192W, strain arf1, stronger effect = lower value 0.988 | locus YDR001C, strain nth1, stronger effect = lower value 0.981 | locus YDR069C, strain doa4, stronger effect = lower value 0.987 | locus YDR101C, strain arx1, stronger effect = lower value 0.996 | locus YDR137W, strain rgp1, stronger effect = lower value 1.02 | locus YDR150W, strain NUM1, stronger effect = lower value 1 | locus YDR159W, strain sac3, stronger effect = lower value 1 | locus YDR162C, strain NBP2, stronger effect = lower value 0.987 | locus YDR195W, strain ref2 0.99 | locus YDR297W, strain sur2, stronger effect = lower value 0.981 | locus YDR318W, strain mcm21, stronger effect = lower value 0.97 | locus YDR334W, strain swr1, stronger effect = lower value 0.944 | locus YDR335W, strain msn5, stronger effect = lower value 0.992 | locus YDR388W, stronger effect = lower value 0.981 | locus YDR392W, strain spt3, stronger effect = lower value 0.871 | locus YDR502C, strain sam2, stronger effect = lower value 0.968 | locus YEL003W, strain gim4, stronger effect = lower value 0.99 | locus YEL037C, strain rad23, stronger effect = lower value 0.987 | locus YEL061C, strain CIN8 (second series), stronger effect = lower value 0.994 | locus YEL061C, strain CIN8, stronger effect = lower value 0.996 | locus YER015W, strain faa2, stronger effect = lower value 0.971 | locus YER016W, strain bim1, stronger effect = lower value 0.988 | locus YER110C, stronger effect = lower value 0.977 | locus YER111C, strain swi4, stronger effect = lower value 1.01 | locus YER155C, strain BEM2 (second series), stronger effect = lower value 0.964 | locus YER155C, strain BEM2, stronger effect = lower value 0.979 | locus YER167W, strain BCK2, stronger effect = lower value 0.981 | locus YFR010W, strain ubp6, stronger effect = lower value 0.997 | locus YGL078C, strain dbp3, stronger effect = lower value 0.982 | locus YGL086W, strain mad1, stronger effect = lower value 0.985 | locus YGL167C, strain pmr1, stronger effect = lower value 1 | locus YGL173C, strain kem1, stronger effect = lower value 0.993 | locus YGL227W, strain vid30, stronger effect = lower value 0.996 | locus YGL240W, strain doc1, stronger effect = lower value 0.938 | locus YGL248W, strain PDE1, stronger effect = lower value 0.945 | locus YGL253W, strain hxk2, stronger effect = lower value 0.98 | locus YGR078C, strain PAC10, stronger effect = lower value 0.947 | locus YGR135W, strain pre9, stronger effect = lower value 0.912 | locus YHR013C, strain ard1, stronger effect = lower value 0.971 | locus YHR027C, strain rpn1, stronger effect = lower value 0.967 | locus YHR030C, strain SLT2, stronger effect = lower value 0.994 and 1.01 | locus YHR079C, strain IRE1 (second series), stronger effect = lower value 0.977 | locus YHR079C, strain IRE1, stronger effect = lower value 1.01 | locus YHR094C, strain hxt1, stronger effect = lower value 0.98 | locus YHR129C, strain ARP1, stronger effect = lower value 0.983 | locus YHR142W, strain chs7, stronger effect = lower value 1 | locus YHR200W, strain rpn10, stronger effect = lower value 0.981 | locus YIL066C, strain RNR3, stronger effect = lower value 0.984 | locus YIL073C, strain SPO22, stronger effect = lower value 0.98 | locus YIL125W, strain kgd1, stronger effect = lower value 0.987 | locus YIR030C, strain dcg1, stronger effect = lower value 0.975 | locus YJL092W, strain hpr5, stronger effect = lower value 0.985 | locus YJL095W, strain BCK1 (second series), stronger effect = lower value 0.98 | locus YJL095W, strain BCK1, stronger effect = lower value 0.926 and 1.03 | locus YJL115W, strain asf1, stronger effect = lower value 0.983 | locus YJL129C, strain trk1, stronger effect = lower value 0.973 | locus YJL134W, strain LCB3, stronger effect = lower value 0.984 | locus YJL154C, strain vps35, stronger effect = lower value 0.982 | locus YJL164C, strain tpk1, stronger effect = lower value 1.02 | locus YJL166W, strain qcr8, stronger effect = lower value 0.94 | locus YJL168C, strain set2, stronger effect = lower value 0.98 | locus YJL187C, strain SWE1 (second series), stronger effect = lower value 0.941 | locus YJL187C, strain SWE1, stronger effect = lower value 0.986 | locus YJR043C, strain POL32, stronger effect = lower value 0.991 | locus YJR066W, strain TOR1, stronger effect = lower value 0.94
active: locus YGR252W, strain gcn5, stronger effect = lower value 0.741
